Laboratory results as given in PubChem BioAssay (NCI).
Compounds without any hit were thinned out: in the full panel of roughly 79,000, 15% have a hit. Values without a mark were called inactive. The source made the active and inactive calls. Cut-off read from the data, not from the text of the source: active = growth inhibition above about 70%; inactive = the rest.

How the values were obtained:
[1] = NCI Yeast Anticancer Drug Screen. Data for the rad50 strain (AID 155);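 note: 0% = growth of vehicle-only cultures of the same strain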; conditions: S. cerevisiae rad50 strain growth inhibition, hits give high values
How it was run: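 A DNA repair-deficient yeast mutant serves as the test organism; compound-induced growth inhibition is calculated against vehicle-treated cells.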

[2] = NCI Yeast Anticancer Drug Screen. Data for the mec2-1 strain (AID 157); conditions: S. cerevisiae mec2-1 strain, hits give high values
How it was run: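 Compounds were applied to mec2-1 yeast cells. Their growth was then compared with that of vehicle-treated cultures to give growth inhibition.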

[3] = NCI Yeast Anticancer Drug Screen. Data for the sgs1 mgt1 strain (AID 161);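 note: 0% = growth of cultures given vehicle only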; conditions: S. cerevisiae sgs1 mgt1 strain, hits give high values
How it was run: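 Growth of a repair-deficient yeast mutant was monitored after compound treatment and expressed as inhibition relative to vehicle-treated cultures.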

[4] = NCI Yeast Anticancer Drug Screen. Data for the cln2 rad14 strain (AID 165);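 note: 0% = growth equal to vehicle treated cultures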; conditions: S. cerevisiae cln2 rad14 strain, hits give high values
How it was run: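 Strain: cln2 rad14 yeast, altered in cell cycle control and DNA damage repair. Read-out: growth inhibition vs vehicle.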

[5] = NCI Yeast Anticancer Drug Screen. Data for the bub3 strain (AID 167); conditions: S. cerevisiae bub3 mutant strain, hits give high values
How it was run: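 Inhibition values come from growth of compound-treated mutant yeast normalised to vehicle-treated controls.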

[6] = NCI Yeast Anticancer Drug Screen. Data for the mlh1 rad18 strain (AID 175); conditions: S. cerevisiae mlh1 rad18 strain growth inhibition, hits give high values
How it was run: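 A repair-deficient yeast strain is exposed to test compound, and growth is scored relative to vehicle-treated controls.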

[7] = at 5.0 µM (retest, dose inferred, filed as 0.5)
[8] = at 50.0 µM (retest, dose inferred, filed as 5.0)

Structure (SMILES)	growth inhibition [1, 7]	growth inhibition [1, 8]	growth inhibition ([1]; at 50.0 µM)	growth inhibition [2, 7]	growth inhibition [2, 8]	growth inhibition ([2]; at 50.0 µM)	growth inhibition [3, 7]	growth inhibition [3, 8]	growth inhibition ([3]; at 50.0 µM)	growth inhibition [4, 7] [%]	growth inhibition [4, 8]	growth inhibition ([4]; at 50.0 µM)	growth inhibition [5, 7]	growth inhibition [5, 8]	growth inhibition ([5]; at 50.0 µM)	growth inhibition [6, 7]	growth inhibition [6, 8]	growth inhibition ([6]; at 50.0 µM)
Clc1cccc(N2CCN(c3c4c(nc5ccccc35)CCCCC4)CC2)c1	81% (active)	94% (active)	93% (active)	93% (active)	99% (active)	95.5% (active)	87% (active)	96% (active)	95.2% (active)	28	89% (active)	93.2% (active)	73% (active)	93% (active)	92.1% (active)	92% (active)	95% (active)	93.9% (active)
COc1cc2c(ccc3cc4cccc[n+]4cc32)c(Br)c1OC	0%	44%	76.8% (active)	-6%	73% (active)	42.5%	-7%	39%	73.2% (active)	-8	13%	20.4%	-5%	46%	10.4%	4%	75% (active)	67.8%
CC(C)SCC1CO1 (stereo not given)	-1%	1%	-19.6%	-1%	-4%	3.9%	-1%	1%	18.1%	2	-11%	47.5%	0%	-9%	-6.55%	-1%	-5%	-3.5%
O=C(Nc1cccc(Br)c1)Oc1ccc(Cl)c2cccnc12	38%	98% (active)	89% (active)	4%	99% (active)	91.1% (active)	7%	99% (active)	91.7% (active)	4	97% (active)	89% (active)	-7%	98% (active)	89.9% (active)	16%	98% (active)	90.8% (active)
c1ccc(/C(=N\Nc2nc3ccccc3s2)c2ccccn2)cc1	0%	88% (active)	71.7% (active)	9%	79% (active)	73.5% (active)	-6%	90% (active)	75.4% (active)	-17	75% (active)	79.7% (active)	-6%	87% (active)	78.7% (active)	11%	89% (active)	81.3% (active)
C[C-](O)O.O/C(=C\[C-](O)c1ccccc1)c1ccccc1.O/C(=C\[C-](O)c1ccccc1)c1ccccc1.[Nd+3] (stereo not given)	36%	36%	90.1% (active)	36%	36%	92.7% (active)	42%	42%	93.3% (active)	21	21%	88.7% (active)	20%	20%	90.2% (active)	30%	30%	85.9% (active)
Nc1n[n+](-c2ccccc2)no1	34%	81% (active)	61%	16%	46%	33.4%	24%	60%	56.6%	45	59%	23%	43%	59%	45.2%	31%	68%	70.6% (active)
NC(=O)/C(=N\NC(=O)c1cc2ccccc2cc1O)C1C(=O)N(c2ccccc2)N=C1N (stereo not given)	15%	15%	71.5% (active)	6%	6%	43.4%	7%	7%	20.7%	16	16%	11.7%	2%	2%	50.1%	25%	25%	67.4%
O=c1cc(-c2ccccc2)[nH]c2ccc(N3CCCC3)cc12	17%	26%	-26.8%	7%	9%	-4.35%	13%	13%	-29.9%	0	7%	7.25%	14%	6%	-8.65%	11%	5%	0.5%
CN(C)CC1Cc2ccsc2C1=O (stereo not given)	0%	85% (active)	99% (active)	5%	75% (active)	99.5% (active)	3%	54%	99.4% (active)	1	76% (active)	99.5% (active)	0%	88% (active)	99.3% (active)	0%	93% (active)	99.2% (active)
NC(=S)N/N=C\c1nccc2c(C(F)(F)C(F)(F)C(F)(F)F)cccc12	26%	61%	57.9%	39%	69%	74.5% (active)	39%	69%	74% (active)	10	62%	69.6%	11%	81% (active)	75.6% (active)	24%	69%	73.3% (active)
Cc1c2c(c(C)c3ccncc13)S(=O)(=O)c1ccccc1-2	88% (active)	87% (active)	94.3% (active)	52%	69%	36.2%	38%	65%	55.3%	39	36%	28.9%	41%	33%	55%	75% (active)	85% (active)	79.9% (active)
O=C(/C=C\c1ccccc1)N1c2ccccc2CC1c1c[nH]c2ccccc12 (stereo not given)	-10%	11%	6.35%	-1%	17%	-1.7%	4%	19%	10.3%	-1	1%	36.9%	20%	41%	-2.1%	7%	11%	12.2%
CCC(CC)COC(=O)c1ccc(O)c(O)c1	-6%	91% (active)	98.8% (active)	-5%	72% (active)	99.2% (active)	-2%	91% (active)	48.1%	-14	98% (active)	99.1% (active)	1%	99% (active)	99.1% (active)	-6%	99% (active)	98.9% (active)
CSC(=S)NNC(C)c1nccc2ccccc12 (stereo not given)	23%	97% (active)	97.8% (active)	-3%	98% (active)	98.8% (active)	29%	97% (active)	98.8% (active)	-8	97% (active)	97.8% (active)	-7%	97% (active)	98.2% (active)	2%	97% (active)	98.8% (active)
Cc1cc(N(CCOS(C)(=O)=O)CCOS(C)(=O)=O)ccc1C=Nc1ccc(-c2csc(-c3ccc(Cl)cc3)n2)cc1	22%	93% (active)	93.9% (active)	17%	96% (active)	97% (active)	18%	93% (active)	96.4% (active)	4	93% (active)	87.7% (active)	-2%	88% (active)	90.3% (active)	57%	95% (active)	94.9% (active)
CC#Cc1cc2c(cc1O)CC[C@@H]1[C@@H]2CC[C@]2(C)[C@@H](O)CC[C@@H]12	39%	99% (active)	84.7% (active)	22%	100% (active)	90.3% (active)	24%	99% (active)	88.5% (active)	20	99% (active)	72.4% (active)	26%	99% (active)	87.7% (active)	29%	99% (active)	93.3% (active)
CC(=O)Oc1cc2c(cc1OC(C)=O)OCC(c1ccccc1)C2 (stereo not given)	2%	45%	69.3%	5%	48%	56.3%	4%	60%	76.5% (active)	3	20%	35.9%	41%	93% (active)	94.8% (active)	-10%	53%	63.4%
COC(=O)c1nc2ccc([N+](=O)[O-])cc2n1O	-154%	-155%	2.25%	-54%	-59%	19.8%	-60%	-70%	2.95%	-53	-60%	36%	-68%	-80%	4.8%	-116%	-111%	4.3%
CC(CCNCCC#N)CC(C)(C)C (stereo not given)	6%	66%	76.9% (active)	-4%	32%	47.8%	9%	43%	86.2% (active)	7	33%	48.5%	7%	47%	63%	12%	66%	68.8%
